Many of the other results were omitted from the sample, so hits are more common in it than they were.
AMA1-RON2 inh = disrupts binding of P. falciparum AMA1 to RON2; AID 720542; Potency, µM (titrated, usually from 58.2 µM), usual class: inhibitors; AlphaScreen AMA1-biotinylated RON2 peptide binding; hit rate 0.2% among 360,000; note: nearly all actives have a fitted effect of over 45% in size
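AMA1 (3D7) with his tag at 25 nM final met compounds first, then biotinylated RON2 peptide at 25 nM; detection used donor plus acceptor beads, 10 µg/mL apiece, read by AlphaScreen after 30 min at room temperature.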
AmpC no deterg = inhibitors of E. coli AmpC beta-lactamase without detergent; hit rate 0.52% among 330,000; P00811; AID 485341; Potency, µM (titrated, usually from 57.1 µM), most hits filed as inhibitors; AmpC nitrocefin hydrolysis, absorbance 480 nm, 0.0001% Triton; note: nearly all actives have a fitted effect of over 20% in size
Target sequence (P00811 whole entry, looked up): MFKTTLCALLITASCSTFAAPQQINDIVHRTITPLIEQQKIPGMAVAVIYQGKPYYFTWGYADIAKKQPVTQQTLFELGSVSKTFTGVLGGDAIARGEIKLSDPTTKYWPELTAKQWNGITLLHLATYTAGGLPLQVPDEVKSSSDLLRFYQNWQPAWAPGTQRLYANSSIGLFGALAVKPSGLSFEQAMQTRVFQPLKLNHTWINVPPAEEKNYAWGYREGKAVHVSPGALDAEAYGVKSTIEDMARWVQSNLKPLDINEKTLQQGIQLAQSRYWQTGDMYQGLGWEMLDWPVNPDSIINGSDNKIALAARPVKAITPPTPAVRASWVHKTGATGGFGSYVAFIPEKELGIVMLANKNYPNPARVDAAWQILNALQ
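AmpC (5.3 nM in the dispensed reagent) in 20 mM phosphate pH 7.0 with 0.01% (detergent screen) or 0.0001% Triton X-100 was preincubated with compounds for 15 min at room temperature. Nitrocefin was then added from an 800 uM solution, and hydrolysis was followed at 480 nm.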
AmpC detergent = AmpC beta-lactamase inhibition with detergent present. P00811. Potency, µM (titrated, usually from 114 µM), actives largely listed as inhibitors. AmpC hydrolysis of nitrocefin, absorbance 480 nm, 0.01% Triton. hit rate 0.041% among 370,000; note: nearly all actives have a fitted effect of over 25% in size
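20 mM phosphate pH 7.0 + 0.01% (detergent screen) or 0.0001% Triton X-100; 5.3 nM AmpC reagent; cpd preinc 15 min RT; nitrocefin (800 uM stock) to start; A480 q20 s × 4 min; Activity was normalised to no-enzyme and no-compound control wells.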
Shiga toxin inh = inhibitors of Shiga toxin in Vero cells. hit rate 9.2% among 290,000. Vero cells, Shiga toxin protein synthesis inhibition reporter. inhibition, % at 38.7 µM; in the data active = inhibition mostly above about 28%, no sharp cut-off; inactive = mostly below about 43%
CHX counter = counter-screen for Shiga toxin inhibitors: cycloheximide protein synthesis inhibition. cell reporter, cycloheximide protein synthesis inhibition counterscreen. max response, %. hit rate 12% among 300,000. AID 2314; in the data active = max response mostly above about 13%, no sharp cut-off; inactive = mostly below about 14%; note: read at 38.3 µM for the half of the compounds with a filed dose
SARS PLP yeast = blocks SARS-CoV papain-like protease in a yeast assay | S. cerevisiae expressing SARS-CoV PLpro, growth rescue | Potency, µM (series often up to 32.9 µM), hits mostly activators | hit rate 0.19% among 330,000 | AID 485353; calls by dose curve; note: nearly all actives have a fitted effect of over 55% in size
Numbers stand for hits; i = inactive; ? = inconclusive; nt = no result shown; [ ] = dose if it differs, or a comment. Unless noted, calls come from the whole dose curve; as a rule, active = well fitted curve in the direction sought with a large enough effect; inconclusive = small, poorly fitted or top-dose-only effect, or another doubt; inactive = no such curve, though single readings can be large; an effect the other way counts as inactive or inconclusive.

SMILES	AMA1-RON2 inh	AmpC no deterg	AmpC detergent	Shiga toxin inh	CHX counter	SARS PLP yeast
Cc1ccc2nc(-c3ccc(NC(=O)COc4ccccc4)cc3)sc2c1	nt	nt	i	nt	nt	nt
O=C(Nc1ccc2c(c1)OCO2)c1cc(-c2cccnc2)nc2ccccc12	i	i	i	i	16	i
Cc1noc(C)c1-c1ccc2ncnc(NCc3ccc(-c4ccccc4)cc3)c2c1	nt	nt	nt	47.6	37.6	nt
Cc1ccc(NC(=O)CSc2ccc(-c3cccnc3)nn2)cc1Cl	i	i	i	i	i	i
COC(=O)N/N=C\c1cccc(OC(=O)c2cccs2)c1	i	i	i	i	i	i
COCCCNC(=S)NCCc1ccc(F)cc1	i	i	i	45	i	i
CNC(=O)Nc1ccc(C2SCCS2)cc1	i	i	i	i	17	i
Cc1cc(C)cc(-n2ccnc2SCC(=O)Nc2nccs2)c1	i	i	i	i	i	i
Cc1ccc(S(=O)(=O)/N=C2/C=C(Sc3ncn[nH]3)C(=O)c3ccccc32)c(C)c1	nt	25µM	i	i	19	i
CN(CC(=O)Nc1ccc([N+](=O)[O-])cc1Br)Cc1c(F)cccc1Cl	i	i	i	i	i	i
Cc1c(N=Cc2nc3ccccc3[nH]2)c(=O)n(-c2ccccc2)n1C	i	i	i	90	46	i
Cc1ccc(C(=O)O/N=C(\N)c2ccccc2)c(Cl)c1	i	i	i	i	36.1	i
O=c1oc2ccccc2c2c1C1O[C@](c3ccsc3)(Cc3ccccc31)O2	nt	4.5µM	i[22.9 µM]	i	i	i[6.58 µM]
Cc1csc(NC(=O)c2nc3nc(C)cc(C)n3n2)n1	i	i	?	i	48	i
O=c1cc(-c2ccccc2)[nH]c2nc3ccccc3n12	i	i	i	64	40	i
COc1ccccc1Nc1nc(-c2sc(NC(=O)c3ccccc3)nc2C)cs1	i	i	i	i	i	i
Cc1cc(N2CCOCC2)ccc1/C=C\[N+](=O)[O-]	i	i	i	i	i	i
O=C(c1cn(Cc2ccccc2)c2ccccc12)C1CC1	i	i	i	i	12	i
CCc1ccc(CCN2C(=O)c3ccccc3C2=O)nc1	i	i	i	i	25	i
C/C(=N\Nc1nc2ccccc2[nH]1)c1ccc(N2CCOCC2)cc1	?	i[11.4 µM]	?	61	40	i
O=C(CCC(=O)N1CCN(c2ccc(O)cc2)CC1)c1cccs1	i	i	i	52	30	i
COc1ccc(-c2cc(C(=O)NC3=NCCS3)c3ccccc3n2)cc1OC	i	i	i	i	27	i
COc1cccc(-c2nn(-c3ccccc3)cc2C(=O)Nc2nccs2)c1	i	i	i	i	i	i
CS(=O)(=O)Nc1ccc(C2=NN(S(C)(=O)=O)C(c3ccc4nccnc4c3)C2)cc1 (centres undefined)	i	i	i	i	15	i
CCNCc1cc([N+](=O)[O-])ccc1OCC	i	i	i	i	i	i
SMILES	AMA1-RON2 inh	AmpC no deterg	AmpC detergent	Shiga toxin inh	CHX counter	SARS PLP yeast
CCC1(c2cccc(Cl)c2)NC(=O)N(Cc2cc(C(=O)OC)c(C)o2)C1=O (centres undefined)	i	i	i	i	i	i
COc1cc(C(=O)CSc2nccn2C)cc(OC)c1OC	i	i	?	i	i	i
COc1ccc(C2C(C#N)=C(N)SC(N)=C2C#N)cc1OC	i	i	i	i	i	i
COc1cccc(C(=O)N2CCCc3ccccc32)c1	i	i	i	i	i	i
C/C(=N/N=C(\C)c1ccccc1O)c1ccccc1O	i	i	i	38	24	i
Clc1ccc(-c2nc(Cc3ccccc3Cl)no2)cc1	i	i	i	i	i	i
CSc1ccc(N2C(=O)NC3(CCCCC3)C2=O)cc1	i	i	i	i	18	i
O=S(=O)(Nc1nc2c(s1)CCCC2)c1ccc(F)cc1	i	i	i	i	21	i

Assay outcomes as filed in PubChem.
